Screening results: PubChem BioAssay, National Center for Advancing Translational Sciences (NCATS)
HCV inh = blocks hepatitis C virus; Potency, µM (doses to about 41.8 µM), hits mostly inhibitors; AID 651820; actives 3.4% (n = 340,000); Huh7.5.1 HCVcc-Cre infection, luciferase reporter, 44 h; active = well fitted inhibition curve with a large enough effect; inconclusive = small, poorly fitted or top-dose-only effect, or another doubt; inactive = no such curve, though single readings can be large or run the other way
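Seed cells (1,000/well) for 4 h; treat with compound and infect with HCVcc-Cre, moi about 0.5. Incubate 44 h, then detect luciferase activity.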
Lassa entry inh = Lassa virus entry inhibition. Potency, µM (series often up to 37.9 µM), most hits filed as inhibitors. Lassa virus pseudotype entry inhibition, cell reporter. actives 1.2% (n = 300,000); calls by dose curve; tested in HEK293 cells; also: nearly all actives have a fitted effect of over 50% in size
MARV entry inh = blocks Marburg virus binding to or entry into cells; Marburg virus pseudotyped entry inhibition, cell reporter; Potency, µM (top dose mostly 37.8 µM), most hits filed as inhibitors; actives 1.8% (n = 300,000); AID 540276; calls by dose curve; tested in HEK293 cells
HCMV antiviral = blocks human cytomegalovirus replication; actives 4.5% (n = 410,000); activity change, negative = inhibition, % at 57.5 µM; HFF cells, HCMV-luciferase reporter, 72 h; hits give low values; in the data active = activity change below about -60%; inconclusive = no clear call, values can overlap the other calls; inactive = above about -39%
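Human foreskin fibroblasts infected with luciferase-reporter HCMV at MOI 1 PFU/cell, compounds at two doses. Luciferase measured 72 h post infection; normalized to buffer-only basal and Salinomycin (10uM) controls.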
FMDV antiviral = blocks foot and mouth disease virus | FMDV antiviral cell-based qHTS | Potency, µM (titrated, usually from 57.9 µM), hits mostly inhibitors | actives 1.2% (n = 410,000) | AID 1159524; calls by dose curve; tested in HEK293T cells; also: read-out not given here; nearly all actives have a fitted effect of over 45% in size
Each line names hits and unclear results; the compound was inactive in the other large screens. Only some compounds are listed: those with a hit (about 7.9% of all), similar ones and a draw of the others.

N#Cc1c(-c2ccccc2)cc(-c2ccc(O)cc2)nc1N	none (no result: Lassa entry inh, MARV entry inh)
COC(=O)c1ccc(N2C(=O)C[C@H](N3CCN(C(=O)c4ccco4)CC3)C2=O)cc1	none (no result: HCV inh, Lassa entry inh, HCMV antiviral, FMDV antiviral)
O=C(Nc1ccc(-c2noc(CCc3ccccc3)n2)cc1)c1ccco1	HCV inh inconclusive, Lassa entry inh inconclusive, MARV entry inh inconclusive, HCMV antiviral -88
COc1cccc(CCOC(=O)c2c(-c3ccsc3)oc3c2C(OC(C)=O)CCC3)c1 (stereo not given)	none (no result: HCV inh, Lassa entry inh, MARV entry inh)
C/C(=N\NC(=S)NCc1ccccc1)c1ccc2ccccc2c1	HCV inh inconclusive, Lassa entry inh 2.3µM, MARV entry inh inconclusive
CCN(CC)CCNc1cccc2sc3ccccc3c(=O)c12	FMDV antiviral inconclusive (no result: HCV inh, Lassa entry inh, MARV entry inh)
O=C(COC(=O)Cn1cnc2ccccc21)Nc1ccc(OC(F)F)cc1	none (no result: Lassa entry inh, MARV entry inh)
Cc1ccc(N(C)S(=O)(=O)c2cccc(C(=O)Nc3nc4ccccc4[nH]3)c2)cc1	HCV inh 11.2µM, Lassa entry inh 16.4µM, MARV entry inh 11.6µM, HCMV antiviral -87.4
Cc1cc(C)c(C)c(S(=O)(=O)N2CCN(C(=O)c3ccccn3)CC2)c1C	none (no result: Lassa entry inh, MARV entry inh)
CCOc1ccc(NC(=O)/C=C\C(=O)N(c2ccc(C(C)C)cc2)C(C(=O)NCc2ccco2)c2ccc(F)cc2)cc1 (stereo not given)	HCMV antiviral -61 (no result: HCV inh, MARV entry inh)
O=C(Nc1ccc(F)cc1Cl)C1CCN(C(=O)Nc2ccccc2)CC1	none (no result: Lassa entry inh, MARV entry inh)
O=C(NCC1Cc2cccc(-c3cccnc3)c2O1)c1ccc2cc[nH]c2c1 (stereo not given)	none (no result: HCV inh, Lassa entry inh, MARV entry inh, HCMV antiviral)
COc1ccc(C(=O)CC(=O)c2ccc(C(C)(C)C)cc2)cc1	HCV inh inconclusive (no result: Lassa entry inh, MARV entry inh)
Cc1cccc(-c2cccc(NC(=O)C3CCCN(C(=O)c4csc(C)n4)C3)c2)c1 (stereo not given)	HCV inh 7.9µM, HCMV antiviral inconclusive (no result: Lassa entry inh, MARV entry inh)
COCCNc1nc(-c2ccc(OC)cc2)c(-c2ccc(OC)cc2)s1	HCV inh inconclusive, MARV entry inh inconclusive, HCMV antiviral -69
Cc1ccc(NC(=O)c2ccc(=O)n(CC(=O)Nc3cc(C)cc(C)c3)n2)cc1	Lassa entry inh inconclusive (no result: HCV inh, MARV entry inh)
CCOc1cc(-c2c(C#N)c(N)nc3c2CCc2ccccc2-3)ccc1O	HCV inh inconclusive, Lassa entry inh inconclusive, MARV entry inh inconclusive, FMDV antiviral inconclusive
CNC(=O)CN1C(=O)CSc2ncccc21	HCMV antiviral inconclusive (no result: Lassa entry inh, MARV entry inh)
CCCc1nc2c3ccccc3ccn2c1CC(C)(C)C	none (no result: HCV inh, Lassa entry inh, MARV entry inh)
CN(C)c1ccc(N=Nc2ccccc2C(=O)OCC(=O)Nc2ccccc2C(F)(F)F)cc1	HCMV antiviral -75
Oc1ccc(/C=C/c2nc(-c3ccccc3O)n(-c3ccccc3)n2)c(O)c1	MARV entry inh inconclusive, HCMV antiviral inconclusive (no result: HCV inh)
CC1CCCN(C(=O)c2ccc3c(=O)n(C4CCCC4)c(=S)[nH]c3c2)C1 (stereo not given)	HCV inh 10µM, Lassa entry inh inconclusive, HCMV antiviral -62.4, FMDV antiviral inconclusive
CCOCCCNC(=O)c1ccc2c(c1)ncn2-c1ccc(CC)cc1	HCMV antiviral -64.3 (no result: Lassa entry inh, MARV entry inh)
Cc1cc2oc(=O)cc(CN3CCCCC3)c2cc1Cl	none (no result: HCV inh, Lassa entry inh, MARV entry inh)
COc1ccc(CC(=O)OCC(=O)N(C)C2CCS(=O)(=O)C2)cc1OC (stereo not given)	Lassa entry inh inconclusive, MARV entry inh inconclusive
Cc1nc(S(=O)(=O)N(C)c2ccccc2)c(C#N)c(C)c1Cl	Lassa entry inh inconclusive, MARV entry inh inconclusive, HCMV antiviral -97, FMDV antiviral inconclusive
CCN(CC)S(=O)(=O)c1ccc(N2CCOCC2)c(NC(=O)C2=COCCO2)c1	HCV inh inconclusive
CN(C)c1ccc(C(=O)Nc2nc3c(s2)CCCC3)cc1	HCV inh 11µM, Lassa entry inh inconclusive, MARV entry inh inconclusive, HCMV antiviral -67
Cc1coc2c(C)c3oc(=O)c(CCC(=O)NCc4ccccn4)c(C)c3cc12	HCV inh inconclusive, HCMV antiviral inconclusive (no result: Lassa entry inh, MARV entry inh)
COc1ccc(S(=O)(=O)Nc2cc3c4c(c2)CCN4C(=O)CC3)cc1	none
O=C(NCc1ccccn1)C(=O)N/N=C/c1ccc2c(c1)OCO2	HCMV antiviral -90.5 (no result: Lassa entry inh, MARV entry inh)
O=C(CCn1cccn1)N1CCCC(N2CCN(c3cccc(C(F)(F)F)c3)CC2)C1 (stereo not given)	Lassa entry inh inconclusive, HCMV antiviral -62
CCOC(=O)c1cn(Cc2cccc(Cl)c2)nn1	Lassa entry inh inconclusive, MARV entry inh inconclusive
COc1ccc2c(c1)-c1nc(-n3ncc(C(=O)NCc4cccc(C)n4)c3C3CC3)ncc1CC2	none (no result: HCV inh, Lassa entry inh, MARV entry inh, HCMV antiviral)
Cc1cc(C)c(S(=O)(=O)/N=C2\C=C(Nc3ccc(C(=O)O)cc3)C(=O)c3ccccc32)c(C)c1	HCV inh inconclusive, Lassa entry inh inconclusive, MARV entry inh 5.6µM, HCMV antiviral -85, FMDV antiviral inconclusive
CN1CCN(c2ncncc2-c2ccc(N(C)C)cc2)CC1	none (no result: HCV inh, Lassa entry inh, MARV entry inh, HCMV antiviral)
CCCCNC(=O)c1sc2ncnc(NCC3CCCO3)c2c1C (stereo not given)	none (no result: HCV inh, Lassa entry inh, MARV entry inh, HCMV antiviral)
CCOc1cccc(C(=O)Nc2ccccc2C(=O)N2CCOCC2)c1	HCMV antiviral -97 (no result: HCV inh)
COc1ccc(-c2sc3ccccc3c2/C=C/c2ccncc2)cc1	HCV inh 7.1µM (no result: Lassa entry inh, MARV entry inh)
COc1cc(C=NO)nc(-c2ccccn2)c1	HCV inh inconclusive, Lassa entry inh 1.26µM, MARV entry inh inconclusive, HCMV antiviral -100.2
COc1ccc2c(c1)-c1nc(/N=C/c3ccc(O)c(OC)c3)sc1CC2	HCV inh 11.2µM, MARV entry inh inconclusive (no result: HCMV antiviral)
O=[N+]([O-])c1cc([N+](=O)[O-])c(Oc2cc(F)ccc2F)cc1NN1CCCCC1	HCMV antiviral -85 (no result: Lassa entry inh, MARV entry inh)
CSc1cccc(NC(=O)CC2Oc3ccccc3NC2=O)c1 (stereo not given)	none (no result: Lassa entry inh, MARV entry inh)
CCN(c1ccccc1)S(=O)(=O)c1ccc(C(=O)NCC(c2ccccc2OC)N2CCCC2)cc1 (stereo not given)	HCV inh 25µM, Lassa entry inh inconclusive, MARV entry inh inconclusive
COc1cccc(S(=O)(=O)NCc2ccc(C(=O)Nc3cccc(Cl)c3)cc2)c1	HCV inh 10µM, Lassa entry inh inconclusive, MARV entry inh inconclusive, FMDV antiviral 25µM
COc1nc(C)ccc1-c1noc(-c2cccs2)n1	HCV inh inconclusive, MARV entry inh 11µM
CC1CCC(C(C)C)C(OC(=O)C[n+]2cc(-c3ccc(Cl)cc3)n3c2CCCCC3)C1 (stereo not given)	Lassa entry inh inconclusive, MARV entry inh inconclusive, HCMV antiviral -97, FMDV antiviral inconclusive
Cc1nc(-c2cccc(NC(=O)C3CCCCC3)c2)cs1	HCV inh inconclusive (no result: Lassa entry inh, MARV entry inh)
Cc1ccccc1NS(=O)(=O)c1ccc(F)cc1	none
Cc1nnc(NC(=O)c2cccc(S(=O)(=O)N(C)c3cccc(Cl)c3)c2)s1	none (no result: Lassa entry inh, MARV entry inh)
CCCSC1=C(C#N)C(c2ccccc2C)CC(=O)N1 (stereo not given)	MARV entry inh inconclusive, HCMV antiviral -99.3, FMDV antiviral inconclusive
